Only some compounds are listed: those with a hit (about 6.9% of all), similar ones and a draw of the others.
Giardia killer: Giardia lamblia killing. Giardia lamblia trophozoite viability. actives 0.15% (n = 340,000). activity change, % at 7.66 µM, hits read low. AID 540267; in the data active = activity change below about -80%; inconclusive = between about -30% and that limit;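 also: parasites exposed to compound for two days anaerobically before the ATP read; % is scaled to controls: 0 for no effect and ±100 for the full control effect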
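Anaerobic 48 hrs incubation at 37 deg C of 100 trophozoites/well with test compounds; ATPLite 1-Step luminescence, 15-30 min RT, reports cellular ATP as viability.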
Vif-APOBEC3F blk: Vif-A3F binding inhibition; AID 602313; Potency, µM (series often up to 46.1 µM), for the others: top-dose activity, negative = active; actives 0.2% (n = 390,000); HeLa A3F-eYFP + Vif (tagged APOBEC3F with the HIV-1 protein that degrades it), YFP fluorescence increase; also: potency is read from the fitted curve at half-maximal effect; % of control where 0% means no effect; nearly all actives have a fitted effect of over 65% in size
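HeLa cells stably expressing A3F-eYFP plus Vif, plated and incubated overnight at 37 deg C, then exposed to compounds overnight at 37 deg C. Blocked degradation read as raised yellow fluorescence (Ex 488/Em 500-530).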
SW480 rereplic: DNA re-replication induction in SW480 cells | SW480 DNA re-replication, Hoechst DNA content imaging, 48 h | Potency, µM (top dose mostly 46.1 µM), for the others: top-dose re-replication activation, actives largely listed as activators | actives 1.8% (n = 340,000); also: potency is read from the fitted curve at half-maximal effect; % of control where 0% means no effect; nearly all actives have a fitted effect of over 55% in size
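Cells (250 per well) received 23 nL compound or DMSO by pin tool and were kept 48 hr at 37 C, 5% CO2. Nuclei were then stained with Hoechst for 40 min and scanned for DNA content.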
IL-1B inflam inh: inflammasome signaling inhibition, IL-1 beta readout | actives 4.7% (n = 360,000) | THP-1 LPS/ATP IL-1B secretion, AlphaLISA, 16 h; hits give low values | activity change, % at 57.5 µM | AID 743279; in the data active = activity change below about -50%; inconclusive = mostly about -30% to -49%; also: % is scaled to controls: 0 for no effect and ±100 for the full control effect
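Secreted IL-1B measured by AlphaLISA bead assay after 16 h compound exposure of THP-1 cells; compounds (final up to 57.5 uM) added 1 h before LPS (250 ng/mL) and ATP (1.25 mM) stimulation; lower signal means less secretion.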
MCF10A rereplic: inducers of DNA re-replication in MCF 10A breast cells; actives 2.9% (n = 350,000); Potency, µM (top dose mostly 46.1 µM), for the others: at the top dose activity, positive = re-replication, actives largely listed as activators; MCF 10A DNA re-replication, Hoechst nuclear intensity, 48 h; also: potency is read from the fitted curve at half-maximal effect; % of control where 0% means no effect; nearly all actives have a fitted effect of over 50% in size
Vif-APOBEC3G blk: blocks the Vif interaction with human APOBEC3G; actives 0.076% (n = 410,000); Q9HC16; AID 602310; HeLa A3G-eYFP + Vif (tagged APOBEC3G with the HIV-1 protein that degrades it), YFP fluorescence, overnight; Potency, µM (titrated, usually from 46.1 µM), for inactives: at the top dose activity, negative = active, actives largely listed as inhibitors; also: potency is read from the fitted curve at half-maximal effect; % is scaled to controls: 0 for no effect and ±100 for the full control effect; nearly all actives have a fitted effect of over 60% in size
Target sequence (Q9HC16 whole entry, looked up): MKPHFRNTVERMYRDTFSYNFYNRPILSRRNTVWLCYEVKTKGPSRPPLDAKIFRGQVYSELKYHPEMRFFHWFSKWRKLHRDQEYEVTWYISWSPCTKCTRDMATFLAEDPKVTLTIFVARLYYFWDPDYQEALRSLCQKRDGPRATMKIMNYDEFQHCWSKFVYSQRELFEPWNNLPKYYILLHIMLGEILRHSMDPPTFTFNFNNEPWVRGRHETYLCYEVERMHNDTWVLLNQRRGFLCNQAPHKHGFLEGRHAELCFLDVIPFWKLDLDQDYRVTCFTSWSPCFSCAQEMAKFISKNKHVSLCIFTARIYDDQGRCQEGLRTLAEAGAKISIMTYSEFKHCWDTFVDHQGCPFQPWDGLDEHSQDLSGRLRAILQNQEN
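HeLa cells stably expressing Vif and C-terminally eYFP-tagged A3G, seeded overnight at 37 deg C, then exposed to compound by pintool overnight at 37 deg C. Rise in yellow fluorescence (Ex 488/Em 500-530, Acumen) marks blocked Vif-driven A3G degradation.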
The depositor's hits bear a star; ? = inconclusive; . = not tested or not shown. Unless noted, calls follow the shape of the dose curve; as a rule, active = well fitted curve in the direction sought with a large enough effect; inconclusive = small, poorly fitted or top-dose-only effect, or another doubt; inactive = no such curve, though single readings can be large; an effect the other way counts as inactive or inconclusive.

SMILES | Giardia killer | Vif-APOBEC3F blk | SW480 rereplic | IL-1B inflam inh | MCF10A rereplic | Vif-APOBEC3G blk
CCS(=O)(=O)c1ncc(Cl)c(C(=O)N2CCN(c3cccc(Cl)c3)CC2)n1 | . | 1.6% | . | . | . | ?
Cc1cc(N2CCN(C)CC2)ccc1NC(=O)c1ccc(-c2ccc(Cl)cc2)o1 | 66.8 | -9.9% | 6.3% | ? | 1.16µM* | -25.3%
COC1C=CC=C(C)C(=O)NC2=CC(=O)C(N)=C(CC(C)CC(OC)C(O)C(C)C=C(C)C1OC(N)=O)C2=O (centres undefined) | -24.3 | 9.2% | 0.231µM* | -91.9* | 64.4% | -8.7%
COc1ccc(NC(=O)c2[nH]c(C)c(C(C)=O)c2C)cc1Cl | 38.5 | -9.4% | ? | -8.1 | ? | -28.9%
COc1cc(C(=O)N2CCN(c3ccccc3)CC2)c2ccccc2n1 | 12.7 | -9.1% | 10.3µM* | 78.2 | ? | -36.9%
CCOC(=O)c1c(C)c(C(=O)NCCc2ccc(OC)cc2)c(C)n1C | . | -0.5% | . | . | . | -0.7%
COc1ccc(S(=O)(=O)N2CCCCCC2)cc1C(=O)N(C)CC(=O)Nc1ccc(Cl)c(Cl)c1 | -5.0 | -8.8% | -23.6% | -59.3* | -12.6% | -2.5%
COc1nc(N2CCCCCC2)nc(N2CCCCCC2)n1 | -7.5 | -7.2% | 18.6% | 26.0 | 18.4µM* | -1.7%
COc1ccc(C2(O)CCN(CC(=O)Nc3nc(-c4ccccc4)cs3)CC2)cc1 | 3.7 | 0.0% | 8.2% | -98.3* | 20.3% | -3.1%
CC(C)(C)c1csc(N/N=C/c2cccnc2)n1 | -2.7 | -1.2% | -8.7% | -98.9* | 14.2% | -6.4%
COc1ccc(S(=O)(=O)N2CCCCCC2)cc1C(=O)N(C)Cc1ccc(C(C)(C)C)cc1 | -2.3 | 5.6% | -16.8% | -72.5* | 18.4µM* | -4.5%
Cc1ccc(/C=N/NC(=O)c2ccccc2OCc2cccc(Br)c2)o1 | 2.1 | -5.7% | 4.9% | -99.4* | ? | -8.1%
CCc1noc(-c2ccc(N3CCCCC3C)c([N+](=O)[O-])c2)n1 (centres undefined) | . | 1.9% | . | . | . | 5.8%
Cc1ccc(N(NC(=O)C(O)(c2ccccc2)c2ccccc2)C(=O)CCl)cc1 | -14.5 | -0.2% | 18.4µM* | -97.7* | 23.1µM* | -22.8%
C=C(C(=O)c1ccccc1)C(c1ccccc1)C(C)C(=O)c1ccccc1 (centres undefined) | -9.1 | -12.8% | ? | -96.9* | ? | -28.0%
c1ncc2snnc2n1 | . | . | . | . | . | 2.7%
CCCCNC(=O)c1[nH]c2ccccc2c1Sc1ccc(C)cc1 | . | 4.1% | . | . | . | -2.8%
CCOC(=O)c1c(C)[nH]c(C)c1S(=O)(=O)N1CCCC(C(=O)Nc2ccc(F)cc2F)C1 (centres undefined) | . | 4.1% | . | . | . | -3.6%
CC(C)(C)C1CCc2onc(C(=O)Nc3cnn(Cc4ccc(F)cc4)c3)c2C1 (centres undefined) | -1.3 | -0.5% | ? | -0.7 | ? | -0.8%
CC(C)CC(=O)Nc1ccc(S(=O)(=O)Nc2cc3c(cc2N2CCOCC2)n(C)c(=O)c(=O)n3C)cc1 | . | -0.3% | . | . | . | 1.8%
Cc1ccc(OCCC(=O)Nc2ccc(F)c(F)c2)cc1 | -8.5 | 7.4% | 2.3% | 0.0 | 5.8% | -5.4%
COc1ccccc1NC(=O)CCn1nc(-c2ccccc2OC)c2c(C)cc(C)nc21 | . | 2.7% | . | . | . | -1.2%
CCc1ccccc1NC(=O)C(=O)NCCc1sc(-c2cccc(F)c2)nc1C | . | -1.0% | . | . | . | 0.6%
Oc1[nH]c2ccccc2c1N=Nc1c(F)c(F)c(Cl)c(F)c1F | 1.3 | -15.4% | -10.9% | -5.4 | 0.8% | -2.7%
COc1ccc(CCNC(=O)c2nc(SCc3ccc(C)cc3)ncc2Cl)cc1OC | . | -1.6% | . | . | . | -1.9%
SMILES | Giardia killer | Vif-APOBEC3F blk | SW480 rereplic | IL-1B inflam inh | MCF10A rereplic | Vif-APOBEC3G blk
Cc1ccc(S(=O)(=O)/C=C/c2ccccc2)cc1 | -1.2 | -13.2% | 5.2% | -75.5* | 4.8% | -0.8%
COc1cccc(-c2nc(SCc3cccc(Br)c3)n3[nH]c(=O)cc3n2)c1 | . | -1.5% | . | . | . | -3.9%
Cc1scc(-c2n[nH]c(=S)n2C(C)c2ccccc2)c1C (centres undefined) | -9.0 | -3.8% | 13.4% | 8.2 | 10.3µM* | ?
COc1cc(/C=C2/SC(=S)NC2=O)ccc1OS(=O)(=O)c1ccc(C)cc1 | 11.1 | -1.2% | -1.2% | -53.0* | ? | -20.5%
COCCNC(=O)CSc1c2c(nc3cc(Cl)ccc13)CCCC2 | . | 4.9% | . | . | . | -21.6%
COc1ccc(C)cc1NC(=O)CN1C(=O)c2cccc3cccc1c23 | -11.6 | 0.7% | ? | 17.5 | 14.6µM* | -13.2%
CCCN1CCC(=O)N(CCC#N)CC1 | . | . | . | . | . | 2.3%
Cc1cnnc2ccccc12 | . | . | . | . | . | -0.3%
O=C1NC(c2ccccc2Cl)Nc2ccccc21 (centres undefined) | -11.0 | . | 16.4µM* | 63.4 | ? | ?
CC(C)n1c(/C=C/c2ccccc2)nc2ccccc21 | 0.6 | -40.8% | -0.7% | -78.1* | 1.2% | -5.6%
CC(=O)c1ccc(NC(=S)Nc2ccc3cn[nH]c3c2)cc1 | 17.6 | -5.9% | 13.7% | -72.8* | -10.0% | -11.4%
CCCS(=O)(=O)c1c(S(=O)(=O)CCC)c2ccc(C(N)=O)cn2c1C(=O)OC | -8.9 | -6.7% | 4.6% | -3.9 | 5.1% | -0.9%
Cc1ccc(NC(=O)c2cc3c(s2)CCCC3)cc1S(=O)(=O)Nc1ccccc1Cl | 1.5 | 0.5% | ? | 91.9 | 16.8% | -3.0%
Cc1c(C(=O)C(=O)N2c3ccc(F)cc3CCC2C)c2ccccc2n1C (centres undefined) | 4.9 | 5.8% | 7.31µM* | 27.2 | 2.59µM* | ?
CCOCCCNc1nc2c(C)cccn2c(=O)c1/C=C1\SC(=S)N(CC(C)C)C1=O | 7.5 | ? | 0.7% | -7.8 | 2.2% | -27.7%
O=C(c1cc(-c2cccs2)nc2ccccc12)N1CCN(c2ccccc2)CC1 | 4.0 | 5.4% | ? | -11.9 | ? | -27.9%
COc1cc(N(C)C)c(OC)cc1C=C1C=CC=C1 | . | . | . | . | . | -2.9%
COc1ccc(C(=O)CCN2CCCCCC2)cc1 | -4.1 | 2.4% | ? | -3.9 | ? | -12.7%
CCCOc1ccc(CNC(=O)c2ccc(C)c(-n3c(C)nc4cccnc43)c2)cc1 | . | -6.8% | . | . | . | -0.7%
CCOC(=O)c1[nH]c2ccccc2c1NC(=O)c1ccc(OC)c(OC)c1 | . | 1.1% | . | . | . | -9.4%
